Screens deposited in PubChem BioAssay by National Center for Advancing Translational Sciences (NCATS).
Sampled rows, rich in hits. Any-hit rate of the full collection: about 12%.
HP1b chromo inh = HTS for Inhibitors of HP1-beta Chromodomain Interactions with Methylated Histone Tails; AID 540317, 2011; Chromobox protein homolog 1 (Homo sapiens), P83916; Potency, µM (highest dose often 114 µM), inactives show at the highest dose activity change, negative = inhibition, hits mostly inhibitors; AlphaScreen HP1-beta / biotin-H3K9me3 peptide binding; 0.56% of 390,000 active; also: nearly all actives have a fitted effect of over 70% in size
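Compound inhibition of the preformed complex between 50 nM HP1-beta and 50 nM biotinylated H3K9me3 peptide was read by AlphaScreen. Buffer was PBS pH 7.4 with 0.01% Tween-20. Incubations ran 30 min at room temperature, with 10 ug/mL donor/acceptor beads.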
JMJD2A Tudor = qHTS Assay for Inhibitors of JMJD2A-Tudor Domain | Lysine-specific demethylase 4A (Homo sapiens), O75164 | AlphaScreen JMJD2A-Tudor / H3K4me3 peptide binding | Potency, µM (titrated, usually from 114 µM), for the others: at the top dose activity change, negative = inhibition, actives largely listed as inhibitors | 4.4% of 390,000 active; also: % is scaled to controls: 0 for no effect and ±100 for the full control effect; nearly all actives have a fitted effect of over 50% in size
G9a block = qHTS Assay for Inhibitors of Histone Lysine Methyltransferase G9a; Histone-lysine N-methyltransferase EHMT2 (Homo sapiens), Q96KQ7; G9a H3K9 monomethylation, AlphaScreen, 2 h; Potency, µM (doses to about 102 µM), inactives show at the highest dose activity, negative = inhibition, usual class: inhibitors; 8.8% of 350,000 active; AID 504332, 2011; also: % is scaled to controls: 0 for no effect and ±100 for the full control effect; nearly all actives have a fitted effect of over 75% in size
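G9a (20 nM) was preincubated 15 min with compound, then reacted 2 h at room temperature with 500 nM biotin-H3K9 peptide and 20 µM SAM. Monomethyl-H3K9 detected by AlphaScreen using anti-H3K9me1 antibody.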
BAZ2B inh = qHTS Assay for Inhibitors of BAZ2B; Potency, µM (highest dose often 114 µM), for inactives: at the highest dose activity change, negative = inhibition, most hits filed as inhibitors; 4.4% of 360,000 active; AID 504333, 2011; Bromodomain adjacent to zinc finger domain protein 2B (Homo sapiens), Q9UIF8; AlphaScreen BAZ2B-H3K14Ac peptide displacement; also: % is scaled to controls: 0 for no effect and ±100 for the full control effect; nearly all actives have a fitted effect of over 60% in size
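Complex of BAZ2B and biotin-H3K14Ac (50 nM apiece) forms over 30 min at RT, then faces library compounds up to 110 uM for another 30 min; AlphaScreen beads added, 20 min dark incubation, luminescence read.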
Sfp inh = qHTS Assay for Inhibitors of Bacillus subtilis Sfp phosphopantetheinyl transferase (PPTase); Biochemical Sfp PPTase activity, qHTS; Potency, µM, inactives show largest response in the series, negative = inhibition, usual class: inhibitors; 3.5% of 310,000 active; AID 1490, 2009;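 also: the enzyme is Sfp with the accession as filed and its product quenches rhodamine fluorescence; 0% = enzyme reaction without inhibitor and -100% = no enzyme wells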
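Fluorescence-quenching assay: 15 nM Sfp-PPTase preincubated 15 min at room temperature with compound, then 5 uM rhodamine-CoA and 12.5 uM BHQ-2-labelled YbbR peptide added. Fluorescence (ex 525/em 598 nm) read at start and after 30 min; difference gives rate.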
* = called active by the depositor; u = inconclusive; x = not tested or not shown; [ ] = dose if it differs, or a comment. Calls follow the shape of the dose curve; as a rule, active = well fitted curve in the direction sought with a large enough effect; inconclusive = small, poorly fitted or top-dose-only effect, or another doubt; inactive = no such curve, though single readings can be large; an effect the other way counts as inactive or inconclusive. Potency is read from the fitted curve at half-maximal effect.

SMILES	HP1b chromo inh	JMJD2A Tudor	G9a block	BAZ2B inh	Sfp inh
CCCCCC(=O)N/N=C/c1cc(Br)c(O)c(OC)c1	11%	-7%	50µM*	-32%	-13%
O=C(Nc1cccc([N+](=O)[O-])c1)Nc1cnccn1	34%	-8%	29%	-1%	2%
O=C(NC(=S)NNC(=O)c1ccccc1F)c1cccnc1	-15%	16µM*	8.9µM*	5%	u
NC(=S)NN=Cc1ccc(-c2ccc(S(=O)(=O)Nc3ncccn3)cc2)o1	u	50µM*	x	x	x
O=C(NNS(=O)(=O)c1ccc(C(=O)NC2CCCC2)cc1)c1ccncc1	20%	1.3µM*	50µM*	-30%	-14%
COc1ccc(C2C=C(C)Nc3nc(SC)nn32)cc1 (configuration not stated)	38%	-18%	56µM*	0%	-1%
COc1cc(/C=C/C(C)=NNc2ccccc2)ccc1O	u	50µM*	x	x	x
OCCC1CN(Cc2ccc3c(c2)CCO3)CCN1Cc1ccc(F)cc1 (configuration not stated)	34%	-15%	1%	3%	4%
COC(=O)c1ccc(Cn2c(=O)cc(C)c3c(C)nn(C)c32)cc1	71%	17%	38%[59 µM]	22%	x
CN(CC1CCOCC1)C(=O)CC1C(=O)NCCN1CC(c1ccccc1)c1ccccc1 (configuration not stated)	17%	-12%	89µM*	-10%	-2%
COc1cc(OC)cc(C(=O)NC(=S)Nc2cccnc2)c1	15%	-8%[11.4 µM]	u	-15%	3%
Cc1ccn2c(-c3csc(NCc4ccco4)n3)c(C)nc2c1	-30%	100µM*	45µM*	u	u
CCOC(=O)c1c(C)n(-c2ccc(C)cc2)c2ccc(OCC(O)CNCC3CCCO3)cc12 (configuration not stated)	u	13µM*	16µM*	28µM*	45µM*
O=C(Nc1ccc(N2CCN(C(=O)c3ccco3)CC2)cc1)c1ccc(Br)cc1	37%	-9%	0%	-17%	9%
CSc1nnc(-c2ccco2)c(-c2ccco2)n1	u	-7%[11.4 µM]	u	20µM*	10µM*
Cc1ccc(-c2ccccc2NC(=O)CS(=O)CC(=O)Nc2ccc(C)c(Cl)c2)o1 (configuration not stated)	1%	-36%	35µM*	-13%	6%
Cc1cc(Br)ccc1NC(=O)Cn1cc(S(=O)(=O)N2CCN(c3ccccc3F)CC2)c2ccccc2c1=O	21%	-13%	-3%[59 µM]	1%	x
COc1cccc(C2Nc3ccccc3-c3nnc(SCc4ccccc4)nc3O2)c1OC (configuration not stated)	2%	u	9%[59 µM]	-26%	x
Cc1cc(S(=O)(=O)Nc2cc3c(cc2Cl)n(C)c(=O)c(=O)n3C)ccc1F	0%	-20%	-7%[59 µM]	-13%	x
Cc1nn(CC(=O)NCc2ccccc2Cl)c(=O)c2cccn12	38%	-11%	-6%[59 µM]	2%	x
COc1ccc(N2CCN(C(C)C(=O)Nc3nnc(C)s3)CC2)cc1 (configuration not stated)	-3%	u	56µM*	-16%	-16%
COc1ccc(NC(=S)N2CCC(c3ccc(C)cc3)C2)cc1 (configuration not stated)	37%	-18%	6%	-19%	8%
COc1ccccc1CN1CCNC(=O)C1CC(=O)N(C)Cc1ccon1 (configuration not stated)	12%	-7%	-44%	-3%	3%
COc1cc(Cl)c(C)cc1NCC(=O)Nc1cccc(S(=O)(=O)N2CCCC2)c1	-18%	u	11µM*	u	x
CC1=C(C(=O)Nc2ccc(F)cc2)C(c2ccc(N(C)C)cc2)NC(=O)N1 (configuration not stated)	40%	-11%	0%[59 µM]	-24%	x
